Screening results as filed in PubChem.
RAD52 anneal inh = RAD52 (human) annealing inhibition; P43351; recombinant RAD52 DNA annealing, FRET fluorescence; inhibition, % at 18.7 µM; 360,000 tested, 0.46% active; AID 651710;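 active = every replicate showing at least 50% inhibition; inconclusive = mean inhibition at least 50% but not in every replicate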
Target sequence (P43351 whole entry, looked up): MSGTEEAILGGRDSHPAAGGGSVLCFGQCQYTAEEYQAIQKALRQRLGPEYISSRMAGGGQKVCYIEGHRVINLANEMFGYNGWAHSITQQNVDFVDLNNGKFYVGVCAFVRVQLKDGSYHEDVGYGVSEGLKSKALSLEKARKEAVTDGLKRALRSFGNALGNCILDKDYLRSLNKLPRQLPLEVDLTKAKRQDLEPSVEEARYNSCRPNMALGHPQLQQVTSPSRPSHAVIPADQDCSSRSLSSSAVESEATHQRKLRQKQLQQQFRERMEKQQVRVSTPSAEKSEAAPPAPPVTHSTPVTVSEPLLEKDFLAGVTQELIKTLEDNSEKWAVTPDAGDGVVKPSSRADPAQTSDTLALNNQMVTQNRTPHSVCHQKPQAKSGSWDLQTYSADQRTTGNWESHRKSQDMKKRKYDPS
MLL AF4-AF9 inh = MLL-AF4/AF9 protein interaction inhibition | P42568 | AlphaScreen, biotin-AF4 peptide binding to FLAG-AF9 | inhibition, % at 10 µM | 350,000 tested, 0.47% active;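 active = every replicate reaching a set inhibition limit, whatever the replicate mean, cut at about 25% in these data; inconclusive = mean inhibition reaches that limit but some replicates miss it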;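 also: 0% = plate neutral control median and 100% = total signal loss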
FGF22 binding = shifts melting point of recombinant human FGF22; Q9HCT0; recombinant FGF22 thermal shift, SYPRO orange fluorescence; percent of sucrose octasulfate shift, DMSO zero; activity (Tm shift, normalised), % at 9.99 µM; 340,000 tested, 1.5% active; AID 651658;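 active = mean Tm shift, scaled 0 neutral to 100 positive control, at about 1.3% or above, every replicate too, limit read from the data; inconclusive = no clear call, values can overlap the other calls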
Target sequence (Q9HCT0 whole entry, looked up): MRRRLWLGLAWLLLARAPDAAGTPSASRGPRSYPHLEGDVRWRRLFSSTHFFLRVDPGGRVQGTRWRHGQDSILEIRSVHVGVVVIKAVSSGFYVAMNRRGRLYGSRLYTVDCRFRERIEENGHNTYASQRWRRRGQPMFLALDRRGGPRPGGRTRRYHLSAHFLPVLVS
ERAP1 inh = inhibitors of human ERAP1 aminopeptidase; Q9NZ08; recombinant ERAP1, Leu-AMC fluorescence, 60 min; inhibition, % at 10.7 µM; 340,000 tested, 0.15% active; AID 652197;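 active = mean replicate inhibition of at least 30%, or all replicates individually reaching that 30% level; inactive = mean below 30% and not every replicate reaching it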;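 also: 0% = neutral control wells and 100% = L-leucinethiol positive control wells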
DENV2 CPE rescue = protects cells from dengue virus 2 cytopathic effect. AID 651640. DENV2-infected cells, cytopathic effect rescue, plate reader. 350,000 tested, 1.7% active. CPE inhibition, % at 9.99 µM; in the data active = CPE inhibition above about 20%, passing the limit was not always enough; inconclusive = no clear call, values can overlap the other calls; tested in BHK-21 cells;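 also: 0% = median of neutral control wells and 100% = median of positive control wells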
Starred values were filed as active, the others as inactive; ? = inconclusive; . = no result given. An excerpt weighted towards active compounds, which were near 4% of everything screened.

SMILES	RAD52 anneal inh	MLL AF4-AF9 inh	FGF22 binding	ERAP1 inh	DENV2 CPE rescue
O=C(C[C@H]1C=C[C@H](NC(=O)Nc2ccccc2)[C@@H](CO)O1)NCc1cccc(F)c1	-8.7	-10.2	0.1	-7.1	0.4
CCC(=O)N1CCC2(CC1)CN(CC1CCOCC1)[C@H](CO)c1c2c2ccc(OC)cc2n1C	-331.7	-3.9	0.2	2.9	8.7
O=C(Cc1ccncc1)NCC[C@H]1CC[C@H](NC(=O)Nc2ccc(Cl)cc2)[C@@H](CO)O1	-14.5	1.1	0.0	3.1	2.3
COc1cccc(C(=O)Nc2cc(S(=O)(=O)N3CCCCC3)ccc2OC)c1	-1.5	-7.0	43.4*	1.2	-4.2
O=C(CCCc1ccccn1)c1ccc(-c2ccccc2)cc1	-21.7	1.1	44.3*	-0.3	2.3
C[C@@H]1CN([C@H](C)CO)C(=O)c2cccc(NC(=O)C3CCOCC3)c2O[C@@H]1CN(C)C(=O)NC1CCCCC1	6.2	-3.7	.	-0.2	-8.9
Cc1oc(-c2ccccc2)cc1C(=O)Nc1cccc(/C=C\C(=O)O)c1	-11.3	2.2	43.5*	-29.1	-3.3
CN(C)C(=O)c1cccc(-c2ccc3c(c2)[C@H]2[C@H](CCN2C(=O)c2ccncc2)[C@@H](CO)N3C)c1	-18.0	1.2	-0.3	-0.4	-9.3
O=C(CSc1nc2ccccc2c(=O)n1-c1ccc(SC(F)F)cc1)Nc1ccc(N2CCOCC2)cc1	3.5	-0.9	43.0*	0.6	-1.5
C[C@@H]1CN([C@@H](C)CO)C(=O)c2cc(NC(=O)Nc3ccc4c(c3)OCO4)ccc2O[C@@H](C)CCCCO[C@@H]1CN(C)C(=O)Cc1ccccc1	0.7	8.3	-0.8	-2.4	?
C[C@@H]1CN([C@@H](C)CO)S(=O)(=O)c2ccc(-c3ccccc3)cc2O[C@@H]1CN(C)C(=O)Nc1ccccc1F	-44.5	0.7	0.0	-4.7	-2.0
COc1ccc(CN(C)C[C@H]2Oc3ccc(N(C)C)cc3CC(=O)N([C@H](C)CO)C[C@H]2C)cc1	9.1	0.3	-0.1	-1.1	-3.9
C[C@@H]1CN([C@@H](C)CO)C(=O)c2cc(NC(=O)Nc3ccc(F)cc3)ccc2O[C@@H](C)CCCCO[C@H]1CN(C)Cc1ccc2c(c1)OCO2	-3.5	10.9	-0.6	1.5	22.0*
COc1ccc2c3c(n(C)c2c1)[C@H](CO)N(C(=O)Nc1ccc(F)cc1)CC31CCN(Cc2cccnc2)CC1	.	18.8	.	.	?
O=C(c1ccccc1)N1CC(=O)N2[C@@H](CO)[C@H](c3ccc(C4=CCCC4)cc3)[C@@H]2C1	-43.9	-2.7	.	.	11.7
O=C(c1cccc(F)c1)N1C[C@H]2[C@@H](c3ccccc31)[C@@H](CO)N2C(=O)c1cccc(F)c1	-10.3	-0.2	-0.7	-0.4	20.9*
CC(C)(C)OC(=O)N1CCC(NC(=O)c2[nH]cnc2C(=O)Nc2ccccc2)CC1	-20.7	0.0	0.0	15.3	-4.8
O=C1C=C(N2CCOCC2)c2ccccc2C1=O	-5.0	3.3	-0.3	0.4	-0.7
CCCN(C)C[C@H]1Oc2ncc(C#CC3(O)CCCC3)cc2C(=O)N([C@@H](C)CO)C[C@H]1C	4.0	-0.2	-0.6	2.6	9.1
COc1cccc(NC(=O)CCN2C(=O)C3CC=CCC3C2=O)c1 (centres undefined)	-4.8	-1.3	0.0	-2.3	28.7*
N#C[C@H]1[C@@H](c2ccc(C3=CCCC3)cc2)[C@@H](CO)N1C(=O)C1CCCC1	-44.5	-2.4	0.1	2.6	72.0*
C[C@H](CO)N1C[C@H](C)[C@@H](CN(C)C(=O)C2CCCCC2)Oc2cc(-c3ccc(C(=O)N(C)C)cc3)ccc2S1(=O)=O	-10.4	-1.6	0.2	-3.0	-7.3
CO[C@H]1CN(C)C(=O)c2cc(NC(C)=O)ccc2OC[C@H](C)N(C(=O)CN(C)C)C[C@H]1C	4.8	-3.3	.	0.7	44.1*
CCCC(=O)Nc1cc(C(=O)O)ccc1Sc1ccc(C)cc1	-17.5	-0.8	43.2*	0.6	2.9
COCC(=O)N1CC2(C1)[C@@H](c1ccc(-c3ccccc3)cc1)[C@H](CO)N2C(C)=O	-18.9	-1.4	0.1	-3.8	14.9
SMILES	RAD52 anneal inh	MLL AF4-AF9 inh	FGF22 binding	ERAP1 inh	DENV2 CPE rescue
CC(=O)N1[C@H](C(=O)N2CCCCC2)[C@@H](CO)[C@@H]2Cn3c(ccc(-c4ccccc4)c3=O)[C@@H]21	-18.7	-3.0	0.0	-1.6	20.1*
Cc1ccc(S(=O)(=O)N2[C@@H](c3ccc(C#N)cc3)C(C(=O)O)=C[C@H]2CC2CCCC2)cc1	-12.2	-1.9	1.4*	13.1	?
COc1ccc(C(=O)C2CCCN(C(=O)c3cccnc3OC)C2)cc1F (centres undefined)	7.0	-6.6	43.6*	3.3	12.3
Cc1ccc(-n2cc(CNCCCn3ccnc3C)c(-c3ccc(F)cc3)n2)cc1	-8.1	26.4*	-0.3	1.1	0.1
COc1ccc(Cc2c(-c3ccco3)nc3c(C)cc(Br)cn23)c(C)c1	-35.8	5.3	0.1	0.5	22.6*
CN1CCN(c2nc(-c3ccc(C(C)(C)C)cc3)nc3ccccc23)CC1	-8.6	11.1	-0.5	-0.1	-2.5
C[C@H]1CN([C@@H](C)CO)S(=O)(=O)c2ccc(-c3cccc(C#N)c3)cc2O[C@H]1CN(C)C(=O)c1cccnc1	-3.4	-1.5	-0.1	-0.3	-0.1
COc1ccc(CN2[C@H](CO)[C@H]3c4ccccc4N(C(=O)Nc4ccc(F)cc4)C[C@H]32)cc1	-8.2	2.3	0.0	0.3	21.9*
Cc1ccc(C(=O)OCC(=O)N2C(C)CCCC2C)cc1S(=O)(=O)N1CCOCC1 (centres undefined)	5.1	0.7	-0.1	3.4	25.1*
C[C@@H]1CN([C@H](C)CO)C(=O)c2cc(NS(=O)(=O)c3cccs3)ccc2O[C@@H](C)CCCCO[C@@H]1CN(C)Cc1ccc2c(c1)OCO2	.	.	0.0	.	-14.0
CCCNC(=O)Nc1ccc2c(c1)OC[C@H](C)N(CCC(F)(F)F)C[C@H](C)[C@H](OC)CN(C)C2=O	2.7	2.1	-0.5	.	-2.5
O=C(C[C@H]1C[C@H]2c3cc(NC(=O)Nc4ccccc4F)ccc3O[C@H]2[C@H](CO)O1)NC1CCCC1	5.0	-16.5	0.0	-2.2	20.2*
C=C1C(C(=O)Nc2cccc(OC)c2)C1C(=O)Nc1cccc(OC)c1 (centres undefined)	5.7	-1.0	44.2*	1.1	2.0
Cc1nn(-c2cccc(C(=O)O)c2)c(C)c1[N+](=O)[O-]	-34.6	-1.7	43.5*	-0.5	-6.1
Cc1ccc(NC(=O)CN2CCC(NC(=O)c3cccc(F)c3)CC2)cc1C	-10.7	2.3	-0.1	-1.2	34.2*
CN1CCCN=C1/C=C/c1cccs1	-7.2	-0.9	-0.2	1.9	73.9*
COc1ccc(NC(=O)c2ccccc2NC(=O)CN2CCCCCC2)cc1	-2.1	28.4*	-0.1	-0.3	-2.6
CC(C)C(C)NC(=O)COc1ccc([N+](=O)[O-])cc1Cl (centres undefined)	-2.7	0.1	-0.3	1.5	2.2
